For experiment [1], the target named is T1, Muscle, skeletal receptor tyrosine-protein kinase (Homo sapiens) (UniProt O15146).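 Further: reported value is the mean percent inhibition of MuSK kinase.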
T1 sequence (whole entry): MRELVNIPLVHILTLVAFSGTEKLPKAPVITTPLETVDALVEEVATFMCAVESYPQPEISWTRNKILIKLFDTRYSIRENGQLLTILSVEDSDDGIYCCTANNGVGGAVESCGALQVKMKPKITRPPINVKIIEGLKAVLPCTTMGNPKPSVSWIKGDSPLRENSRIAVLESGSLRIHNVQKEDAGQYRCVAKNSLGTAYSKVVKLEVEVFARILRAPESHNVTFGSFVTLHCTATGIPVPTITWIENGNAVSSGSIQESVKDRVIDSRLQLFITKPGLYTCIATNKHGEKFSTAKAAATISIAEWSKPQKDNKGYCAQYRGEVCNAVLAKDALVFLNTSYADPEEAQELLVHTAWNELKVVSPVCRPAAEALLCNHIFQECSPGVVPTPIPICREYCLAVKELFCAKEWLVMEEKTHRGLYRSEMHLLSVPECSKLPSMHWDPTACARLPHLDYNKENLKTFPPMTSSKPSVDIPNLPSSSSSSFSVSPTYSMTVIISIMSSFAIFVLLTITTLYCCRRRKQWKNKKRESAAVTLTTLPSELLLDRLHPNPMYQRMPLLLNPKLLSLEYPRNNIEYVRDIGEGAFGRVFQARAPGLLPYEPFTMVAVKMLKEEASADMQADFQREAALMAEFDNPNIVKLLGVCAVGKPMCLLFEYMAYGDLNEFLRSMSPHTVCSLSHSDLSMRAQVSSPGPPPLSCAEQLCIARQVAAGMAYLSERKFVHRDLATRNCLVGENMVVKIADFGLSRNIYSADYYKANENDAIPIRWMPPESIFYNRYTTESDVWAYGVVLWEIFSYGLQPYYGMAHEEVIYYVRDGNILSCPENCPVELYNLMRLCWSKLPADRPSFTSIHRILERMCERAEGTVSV
To be noted: at 1 µM.

Experiment [2] addresses Platelet-derived growth factor receptor alpha (Homo sapiens) (UniProt P16234). To be noted: at 0.1 µM.
For experiment [3] the target is unchanged. Conditions: at 1 µM.
Experiment [4] concerns Platelet-derived growth factor receptor alpha (Homo sapiens), P16234 [D842V]. To be noted: at 0.1 µM.
Sequence of Platelet-derived growth factor receptor alpha (Homo sapiens), P16234 [D842V] (P16234 whole entry D842V): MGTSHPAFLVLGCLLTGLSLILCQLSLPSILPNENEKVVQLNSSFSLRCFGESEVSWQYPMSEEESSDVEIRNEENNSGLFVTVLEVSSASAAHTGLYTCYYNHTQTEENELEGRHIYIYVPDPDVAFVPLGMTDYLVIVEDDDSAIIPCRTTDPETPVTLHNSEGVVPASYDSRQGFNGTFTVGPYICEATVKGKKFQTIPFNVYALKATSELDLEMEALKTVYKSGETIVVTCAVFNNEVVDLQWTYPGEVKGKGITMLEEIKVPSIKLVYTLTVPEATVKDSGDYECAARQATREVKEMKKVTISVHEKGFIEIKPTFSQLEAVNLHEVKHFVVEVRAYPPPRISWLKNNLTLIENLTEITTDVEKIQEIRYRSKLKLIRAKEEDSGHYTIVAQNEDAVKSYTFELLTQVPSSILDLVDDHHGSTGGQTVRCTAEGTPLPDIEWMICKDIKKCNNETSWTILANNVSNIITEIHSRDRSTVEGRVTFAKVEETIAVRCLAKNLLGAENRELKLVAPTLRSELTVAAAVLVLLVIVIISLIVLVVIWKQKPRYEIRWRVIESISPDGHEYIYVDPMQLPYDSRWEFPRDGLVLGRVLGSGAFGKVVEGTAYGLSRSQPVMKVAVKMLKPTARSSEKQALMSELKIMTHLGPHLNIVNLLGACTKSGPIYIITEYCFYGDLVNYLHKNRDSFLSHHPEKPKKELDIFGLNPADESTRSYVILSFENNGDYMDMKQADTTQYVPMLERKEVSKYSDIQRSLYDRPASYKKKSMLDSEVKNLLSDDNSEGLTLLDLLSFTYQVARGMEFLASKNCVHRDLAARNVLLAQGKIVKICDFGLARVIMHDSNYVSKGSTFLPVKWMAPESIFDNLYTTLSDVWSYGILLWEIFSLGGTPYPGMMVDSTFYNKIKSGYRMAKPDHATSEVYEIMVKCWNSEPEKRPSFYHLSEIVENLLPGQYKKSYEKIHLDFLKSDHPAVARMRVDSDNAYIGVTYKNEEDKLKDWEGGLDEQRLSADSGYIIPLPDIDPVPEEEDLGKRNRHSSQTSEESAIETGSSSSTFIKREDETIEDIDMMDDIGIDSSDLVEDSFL
For experiment [5] the test system is unchanged. To be noted: at 1 µM.
Experiment [6] has as its system Platelet-derived growth factor receptor alpha (Homo sapiens), P16234 [T674I]. Conditions: at 0.1 µM.
The test system is the same in experiment [7]. To be noted: at 1 µM.
Experiment [8] deals with Platelet-derived growth factor receptor alpha (Homo sapiens), P16234 [V561D]. To be noted: at 0.1 µM.
Sequence of Platelet-derived growth factor receptor alpha (Homo sapiens), P16234 [V561D] (P16234 whole entry V561D): as the sequence (P16234 whole entry D842V) above, with V561D, V842D counted along it
For experiment [9] the test system is unchanged. To be noted: at 1 µM.
In experiment [10] the target is Platelet-derived growth factor receptor beta (Homo sapiens) (UniProt P09619). To be noted: at 0.1 µM.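 Further: reported value is the mean percent inhibition of the kinase.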
Sequence of Platelet-derived growth factor receptor beta (Homo sapiens) (P09619 whole entry): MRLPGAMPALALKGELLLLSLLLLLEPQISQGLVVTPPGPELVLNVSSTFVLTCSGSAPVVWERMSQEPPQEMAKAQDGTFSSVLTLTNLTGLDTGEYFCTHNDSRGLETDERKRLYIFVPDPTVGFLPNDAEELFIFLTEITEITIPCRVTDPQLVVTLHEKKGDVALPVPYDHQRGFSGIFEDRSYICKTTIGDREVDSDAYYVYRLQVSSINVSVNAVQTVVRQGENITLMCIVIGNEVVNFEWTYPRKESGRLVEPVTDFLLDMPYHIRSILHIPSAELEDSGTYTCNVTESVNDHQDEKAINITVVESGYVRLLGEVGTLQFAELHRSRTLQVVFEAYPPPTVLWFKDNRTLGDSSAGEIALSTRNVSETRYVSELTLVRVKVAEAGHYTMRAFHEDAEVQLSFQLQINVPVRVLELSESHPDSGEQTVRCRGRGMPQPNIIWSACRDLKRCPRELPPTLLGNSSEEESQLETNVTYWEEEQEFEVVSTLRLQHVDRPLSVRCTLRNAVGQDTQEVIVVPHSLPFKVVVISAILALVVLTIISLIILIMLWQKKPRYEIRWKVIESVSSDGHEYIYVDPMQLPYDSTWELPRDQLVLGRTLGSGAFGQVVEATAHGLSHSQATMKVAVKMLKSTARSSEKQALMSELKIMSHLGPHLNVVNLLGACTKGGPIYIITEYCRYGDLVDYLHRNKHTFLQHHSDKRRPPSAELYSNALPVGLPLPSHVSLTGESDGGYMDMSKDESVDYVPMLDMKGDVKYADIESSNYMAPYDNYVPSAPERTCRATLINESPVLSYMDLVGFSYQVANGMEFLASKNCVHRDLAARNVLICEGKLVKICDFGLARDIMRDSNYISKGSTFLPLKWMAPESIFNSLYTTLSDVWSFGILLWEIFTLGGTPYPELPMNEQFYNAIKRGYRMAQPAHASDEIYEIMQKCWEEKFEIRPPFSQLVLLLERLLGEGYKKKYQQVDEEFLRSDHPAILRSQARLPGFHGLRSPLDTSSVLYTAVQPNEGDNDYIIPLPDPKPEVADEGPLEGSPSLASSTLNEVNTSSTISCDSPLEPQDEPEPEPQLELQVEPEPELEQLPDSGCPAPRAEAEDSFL

The record followed here is ChEMBL document CHEMBL1961873, “Compounds: GSK PKIS; Assays: Nanosyn kinase panel” (2012).

Sequence of Platelet-derived growth factor receptor alpha (Homo sapiens), P16234 [T674I] (P16234 whole entry T674I): as the sequence (P16234 whole entry D842V) above, with T674I, V842D counted along it
Sequence of Platelet-derived growth factor receptor alpha (Homo sapiens) (P16234 whole entry): as the sequence (P16234 whole entry D842V) above, with V842D counted along it

For the molecule `Cc1cccc(Nc2ncc(-c3ccccc3)o2)c1`, the inhibition in [1] was 5.58%; in experiment [2], 7.16%; in [3], 29.9%; in experiment [4], 1.63%; in [5], 5.43%; in [6], 7.94%. The inhibition in experiment [7] amounted to 50.3%; in experiment [8], 22.5%; in experiment [9], 48.7%; in experiment [10] it was 7.93%.
As to `Fc1ccc(-c2nn3ccccc3c2-c2ccncc2)cc1`, the inhibition in experiment [1] is 3.5%; in experiment [2], 1.93%; in [3], 5.44%; in experiment [4] it was 1.99%; in experiment [5], 5.38%; in experiment [6], 3.28%. The inhibition in experiment [7] stood at 1.29%; in [8], 1.28%; in experiment [9], 5.89%; in [10], 0.58%.
With `CCCN1CCC(c2ccc(Nc3nc(Nc4cc(F)ccc4C(N)=O)c4cc[nH]c4n3)c(OC)c2)CC1`, the inhibition in [1] came out at 15%; in experiment [2], 8.78%; in experiment [3], 46.5%; in experiment [4] it was 6.28%; in experiment [5], 43.8%; in experiment [6] it was 4.13%. Further, the inhibition came out at 9.42% in experiment [7], 8.22% in experiment [8], 36.4% in experiment [9] and 10.4% in experiment [10].
`Nc1ncc(-c2cccc(S(N)(=O)=O)c2)c2scc(-c3ccc(F)c(Cl)c3)c12`: the inhibition came out at 1.44% in [1]; 18.9% in [2]; 72.1% in [3]; 7.66% in [4]; 42.4% in [5]; 4.52% in [6]. Moreover, the inhibition turned out to be 10.5% in experiment [7], 36.8% in experiment [8], 78.1% in [9] and 14.8% in [10].
As to `CCN(CC)S(=O)(=O)c1ccc(OC)c(Nc2ncc(-c3ccccc3)o2)c1`, the inhibition came to 6.08% in [1]; 12.7% in experiment [2]; 50.7% in [3]; 5.3% in [4]; 23.2% in [5]; 8.47% in [6]. Moreover, the inhibition worked out at 8.95% in [7], 10.1% in experiment [8], 39.2% in experiment [9] and 19.2% in [10].
With `Fc1ccc(-c2cc(-c3c[nH]nc3-c3ccccn3)ccn2)cc1`, the inhibition was -0.34% in [1]; 5.93% in experiment [2]; 19.8% in experiment [3]; 4.02% in [4]; 21.2% in experiment [5]; 5.49% in [6]. In addition, the inhibition was determined as 10.1% in [7], 4.91% in experiment [8], 11.8% in experiment [9] and 3.85% in experiment [10].
`CCn1c(-c2nonc2N)nc2c(C#CC(C)(C)O)nc(OC[C@H](N)c3ccccc3)cc21`: the inhibition in experiment [1] was 5.52%; in experiment [2], 4.66%; in [3] it was 43.8%; in experiment [4] it was 12.2%; in [5], 61.6%; in experiment [6], 9.88%. The inhibition in experiment [7] came out at 47%; in [8], 4.88%; in [9], 42.3%; in experiment [10], 13%.
Take `Nc1nc(-c2cccc(Cl)c2)c(-c2ccc3ncccc3n2)s1`: the inhibition in experiment [1] is 2.14%; in experiment [2], 8.04%; in experiment [3] it was 28.3%; in experiment [4] it was 8.3%; in experiment [5], 40.8%; in [6] it was 5.77%. Besides, the inhibition was found to be 9.67% in experiment [7], 9.61% in experiment [8], 26.7% in [9] and 5.64% in [10].
On to `Cc1ccc(O)cc1Nc1ccnc2cc(-c3ccccn3)ccc12`, for which the inhibition in [1] is 5.77%; in [2], 67.2%; in experiment [3], 89.5%; in experiment [4], 81.4%; in [5] it was 96.2%; in experiment [6], 7.02%. The inhibition in experiment [7] turned out to be 6.98%; in experiment [8], 70.4%; in experiment [9], 105%; in [10] it was 53.4%.
Turning to `O=C(Nc1n[nH]c2cc(-c3ccc(F)cc3)ccc12)C1CC1`, the inhibition in experiment [1] amounted to 4.55%; in experiment [2], 4.52%; in experiment [3], 14.6%; in experiment [4], 4.21%; in [5], 12.9%; in experiment [6], 3.24%. In addition, the inhibition in experiment [7] was 8.33%; in experiment [8], 4.41%; in experiment [9], 13.2%; in experiment [10] it was 2.29%.
Consider `COc1ccc(-c2cc3c(N)ncnc3o2)cc1`, for which the inhibition in experiment [1] was 2.3%; in experiment [2], -1.4%; in experiment [3], 16.5%; in experiment [4] it was 2.85%; in experiment [5], 9.77%; in experiment [6] it was 1.44%. Moreover, the inhibition worked out at 4.01% in experiment [7], 3.4% in experiment [8], 19.1% in experiment [9] and 1.93% in [10].
For the molecule `COc1ccc(-c2cc(-c3c[nH]nc3-c3ccccn3)ccn2)cc1`, the inhibition in [1] was 4.1%; in experiment [2], 13.7%; in experiment [3] it was 42.1%; in [4], 14.9%; in experiment [5], 58.7%; in experiment [6], 7.15%. Further, the inhibition in experiment [7] is 9.53%; in [8], 11.1%; in experiment [9], 40.6%; in [10], 7.26%.
With `c1ccc(-c2nc3n(c2-c2ccc4c(c2)OCO4)CCC3)nc1`, the inhibition in experiment [1] was found to be 2.2%; in [2] it was 3.23%; in [3], 7.15%; in [4], 3.87%; in experiment [5], 2.04%; in experiment [6] it was 2.77%. Besides, the inhibition in experiment [7] is 2.15%; in experiment [8], 2.48%; in experiment [9], 2.33%; in experiment [10], 3.66%.
As for `N#Cc1c(NC(=O)CN2CCOCC2)sc2c1CCCC2`, the inhibition in [1] is 5.38%; in experiment [2], 6.84%; in [3], 10.4%; in experiment [4] it was 3.81%; in experiment [5] it was 4.78%; in [6], 6.89%. Also, the inhibition in experiment [7] amounted to 9.82%; in [8] it was 4.95%; in experiment [9], 3.92%; in experiment [10], 2.42%.
Turning to `O=S(=O)(CCNCc1ccc(-c2ccc3ncnc(Nc4ccc(OCc5cccc(F)c5)c(Cl)c4)c3c2)o1)c1ccccc1`, the inhibition was 5.15% in [1]; 11.9% in experiment [2]; 19% in experiment [3]; 3.35% in [4]; 6.47% in experiment [5]; 7.8% in [6]. Moreover, the inhibition in [7] amounted to 12.8%; in experiment [8], 3.09%; in experiment [9], 8.1%; in [10] it was 5.51%.
Consider `CCc1nn2ncccc2c1-c1ccnc(NC2CC2)n1`, for which the inhibition in [1] amounted to 3.55%; in experiment [2], 4.59%; in [3], 8.05%; in [4] it was 1.28%; in experiment [5], 5.3%; in [6], 4.48%. Besides, the inhibition in experiment [7] stood at 5.6%; in [8] it was 3.69%; in [9], 5.92%; in experiment [10], 4.03%.
In the case of `CCCN(CCS(C)(=O)=O)Cc1ccc(-c2ccc3ncnc(Nc4ccc(OCc5cccc(F)c5)c(Cl)c4)c3c2)o1`, the inhibition in experiment [1] was 2.34%; in experiment [2] it was 7.21%; in experiment [3], 16.2%; in experiment [4] it was 3.62%; in [5], 5.72%; in experiment [6], 4.68%. The inhibition in experiment [7] was determined as 4.67%; in [8] it was 2.84%; in [9], 7.4%; in experiment [10], 3.14%.
In the case of `CCN1CCC(CC(=O)Nc2n[nH]c3nnc(-c4cccc(F)c4F)cc23)CC1`, the inhibition is -2.42% in experiment [1]; 5.32% in [2]; 10.4% in experiment [3]; 4.75% in [4]; 2.84% in [5]; 3.48% in experiment [6]. Further, the inhibition was 4.83% in [7], 2.85% in experiment [8], 3.83% in experiment [9] and -0.56% in [10].
As for `O=C(O[C@H]1CN[C@H](C#Cc2cc3ncnc(Nc4ccc(Cc5ccccc5)cc4)c3s2)C1)N1CCOCC1`, the inhibition in experiment [1] is -2.65%; in [2], -1.51%; in experiment [3], 7.66%; in experiment [4] it was -1%; in [5] it was 2.55%; in [6] it was 1.75%. For the same molecule, the inhibition in experiment [7] is 3.96%; in [8], -0.15%; in [9], 1.53%; in experiment [10], 2.34%.
Take `COc1ccc2[nH]c3c4[nH]c5ccc(OC)cc5c4c4c(c3c2c1)C(=O)NC4=O`: the inhibition in experiment [1] amounted to 11.8%; in [2], 81.1%; in [3] it was 83.5%; in [4], 94.8%; in experiment [5], 96.3%; in [6] it was 65.7%. Besides, the inhibition in experiment [7] amounted to 94.3%; in experiment [8], 93.8%; in [9] it was 96.8%; in experiment [10] it was 78.2%.

Broadly, the inhibition is the change of the read-out against control, counted positive when it falls.
